This is part of a sample that, as a whole, favours compounds with a hit. Of some 83,000 tested, about 20% had one in any assay.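 Note: values are percent growth. 100 is the growth of untreated cells, values between 100 and 0 indicate rising inhibition; between -100 and 0 indicates cell death.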 A number with no mark means an inactive call. Activity calls are given as the source filed them. Rule for the calls: active = growth percent below 10; inactive = the rest.

The first test relates to SNB-75 CNS. In words: NCI-60 one-dose screen, 48 h (100 = growth as untreated, 0 = no growth, -100 = all killed). The settings on record: 10 µM unless noted.
As for `COc1ccc2nc(C)cc(Sc3nc4ccccc4s3)c2c1`, the growth is 46.4%.
As for `CCN(CC)CCCC(C)Nc1ccnc2ccc(Oc3ccccc3)cc12` (stereo unspecified), the growth is 73.2%.
Turning to `FC(F)(F)c1nn[nH]n1`, the growth is 102%.
With `CC(C)c1nc2ccccc2n1CC(=O)N/N=C/c1cccc(O)c1`, the growth is 94.1%.
With `O=c1c2cc(Br)cc(Br)c2nc(-c2ccc(Cl)cc2)n1/N=C\c1ccccc1F`, the growth was 13.7%.
Take `C=CCN(CC#N)CC=C`: the growth is 96.2%.
Still for that read-out and setting: as for `COC(=O)[C@@H](Cc1c[nH]c2ccccc12)NC(=O)/C=C/c1ccccc1`, the figure is 15.3%; as for `CCOC(=O)C(CCCCC(NC(C)=O)(C(=O)OCC)C(=O)OCC)(NC(C)=O)C(=O)OCC`, 95.3%; as for `COc1ccc(-c2cnnn2-c2nonc2-n2cccc2)cc1`, -15.9% (active).
For `CSC1=N/C(=C\c2cccc(OCc3ccc(Cl)cc3)c2)C(=O)N1`, the growth is 82.5%.
On the same count and under the same terms, the value for `COc1ccc([C@H]2c3[nH]c4ccccc4c3C[C@H]3C(=O)N(CCCCCCC(=O)NO)CC(=O)N23)cc1` was -0.662% (active); that for `c1csc(-c2cnc3nonc3n2)c1` was 79.8%; that for `CC1(C)CN(CCNc2nccc(-c3c(-c4cccc(O)c4)nc4sccn34)n2)S(=O)(=O)N1` was 30.5%.
Still for that read-out and setting: the value for `COc1cc(C2CC(c3ccc(Cl)cc3)=NN2C(C)=O)ccc1Oc1ccnc2cc(Cl)ccc12` (stereo unspecified) was 33.2%; that for `CN(C)CCCn1c(=O)c2cc([N+](=O)[O-])ccc2c2cnc3[nH]ccc3c21` was 49.5%; that for `CN(C)N1C(=O)c2c(Cl)c(Cl)c(Cl)c(Cl)c2C1=O` was 92.7%.
Turning to `CCCCCCCCCCCCNC(=O)N[C@H](C(=O)N[C@H]1/C=C/OCCNC(=O)/C=C/[C@H](C(C)C)NC1=O)C(C)C`, the growth is 46.5%.
On the same count and under the same terms, as for `COc1ccc2c(c1)sc1nc(-c3ccccc3)c(-c3cccc4ccccc34)n12`, the figure is 23.2%.
`O=C(O)CSc1ccc(NCc2oc(CO)cc(=O)c2O)cc1`: the growth is 87%.
For `Oc1ccc(-c2nnc3c4[nH]ccc4ncn23)cc1`, the growth was 78.8%.
Regarding `COc1cccc(N2CCN(c3ncnc4cc[nH]c34)CC2)c1`, the growth was 84%.
Same read-out and setting: as for `NC(N)=NC1CCCCC1`, the figure is 107%; as for `COc1cc(CN(c2ccc(C)cc2)C2OC(=O)c3ccccc32)cc(OC)c1OC` (stereo unspecified), 6.43% (active).
With `CC(C)(C)OC[C@@H]1N=C(c2ccc(Br)cc2)Nc2nc3ccccn3c2C1=O`, the growth was 77.4%.
`Cc1ccc(Nc2cc(Cl)c([N+](=O)[O-])cc2[N+](=O)[O-])cc1`: the growth is 96%.
Regarding `N/C(=C\C(=O)n1nc(-c2ccccc2)cc1N)c1ccccc1`, the growth is 29.9%.
On to `Nc1nc(N)c2cc(NCc3ccc(Cl)c(Cl)c3)ccc2n1`, for which the growth is -97.1% (active).
As to `Cn1c(-c2ccccc2)cc(=O)n1-c1ccccc1`, the growth was 92.9%.
On the same count and under the same terms, as for `O=C(Nc1ccncc1)C(=O)c1cn(S(=O)(=O)c2cccc(Cl)c2F)c2ccccc12`, the figure is 80.7%; as for `O=C(CSc1nnc(Cc2ccccc2Nc2c(Cl)cccc2Cl)n1-c1ccccc1)N1N=C(c2ccc3ccccc3c2)CC1c1ccc(Cl)cc1` (stereo unspecified), 81%.
With `CSc1ccc(/C=C2\C=C(CC(=O)NCc3ccc(C(=O)c4ccccc4)cc3)c3cc(F)ccc32)cc1`, the growth is -18.4% (active).
In the case of `C=C1C(=O)O[C@H]2[C@H]1CC/C(COC(=O)NCc1ccc(Cn3c(=O)sn(CCCl)c3=O)cc1)=C\CC[C@@]1(C)O[C@@H]21`, the growth was 85.5%.
Consider `O=C(O/C(=C/c1ccccc1)C(F)(F)F)c1ccccc1`, for which the growth was 92.7%.
Still for that read-out and setting: as for `COc1ccc(N=C2CSc3nnc(-c4cc(F)c(Cl)cc4Cl)n3N2)cc1`, the figure is -60.6% (active); as for `CCCCCCCCN(CCCCCCCC)C(=O)CCl`, 95.4%; as for `CC(C)(CCc1ccccn1)C(=O)CCCc1ccccn1`, 102%.
Take `Cn1cnc([N+](=O)[O-])c1S(=O)(=O)Oc1ccccc1`: the growth is 103%.
For the compound `CCOC(=O)C1=C(C)NC(=S)NC1c1ccccc1` (stereo unspecified), the growth was 82.6%.

The test system of a further test is SNB-19 CNS. The test is described as above. The conditions noted are these: 10 µM unless noted.
As to `COc1ccc2nc(C)cc(Sc3nc4ccccc4s3)c2c1`, the growth was 62%.
For `CCN(CC)CCCC(C)Nc1ccnc2ccc(Oc3ccccc3)cc12` (stereo unspecified), the growth is 89.4%.
In the case of `FC(F)(F)c1nn[nH]n1`, the growth is 116%.
As to `CC(C)c1nc2ccccc2n1CC(=O)N/N=C/c1cccc(O)c1`, the growth was 91.8%.
In the case of `O=c1c2cc(Br)cc(Br)c2nc(-c2ccc(Cl)cc2)n1/N=C\c1ccccc1F`, the growth was 68.8%.
For the compound `C=CCN(CC#N)CC=C`, the growth is 109%.
Turning to `COC(=O)[C@@H](Cc1c[nH]c2ccccc12)NC(=O)/C=C/c1ccccc1`, the growth is 46.4%.
Consider `CCOC(=O)C(CCCCC(NC(C)=O)(C(=O)OCC)C(=O)OCC)(NC(C)=O)C(=O)OCC`, for which the growth was 110%.
Take `COc1ccc(-c2cnnn2-c2nonc2-n2cccc2)cc1`: the growth was 37.6%.
As to `CSC1=N/C(=C\c2cccc(OCc3ccc(Cl)cc3)c2)C(=O)N1`, the growth is 90.4%.
As to `COc1ccc([C@H]2c3[nH]c4ccccc4c3C[C@H]3C(=O)N(CCCCCCC(=O)NO)CC(=O)N23)cc1`, the growth is 48.5%.
For the compound `c1csc(-c2cnc3nonc3n2)c1`, the growth was 81.6%.
For the compound `CC1(C)CN(CCNc2nccc(-c3c(-c4cccc(O)c4)nc4sccn34)n2)S(=O)(=O)N1`, the growth was 87.8%.
Regarding `COc1cc(C2CC(c3ccc(Cl)cc3)=NN2C(C)=O)ccc1Oc1ccnc2cc(Cl)ccc12` (stereo unspecified), the growth is 70.7%.
On the same count and under the same terms, as for `CN(C)CCCn1c(=O)c2cc([N+](=O)[O-])ccc2c2cnc3[nH]ccc3c21`, the figure is 53.5%; as for `CN(C)N1C(=O)c2c(Cl)c(Cl)c(Cl)c(Cl)c2C1=O`, 108%; as for `CCCCCCCCCCCCNC(=O)N[C@H](C(=O)N[C@H]1/C=C/OCCNC(=O)/C=C/[C@H](C(C)C)NC1=O)C(C)C`, 47.1%.
For `COc1ccc2c(c1)sc1nc(-c3ccccc3)c(-c3cccc4ccccc34)n12`, the growth is 29.8%.
Still for that read-out and setting: the value for `O=C(O)CSc1ccc(NCc2oc(CO)cc(=O)c2O)cc1` was 110%.
For the compound `Oc1ccc(-c2nnc3c4[nH]ccc4ncn23)cc1`, the growth was 98.9%.
`COc1cccc(N2CCN(c3ncnc4cc[nH]c34)CC2)c1`: the growth was 66.2%.
For `NC(N)=NC1CCCCC1`, the growth was 104%.
Same read-out and setting: as for `COc1cc(CN(c2ccc(C)cc2)C2OC(=O)c3ccccc32)cc(OC)c1OC` (stereo unspecified), the figure is 38.6%; as for `CC(C)(C)OC[C@@H]1N=C(c2ccc(Br)cc2)Nc2nc3ccccn3c2C1=O`, 76.5%.
`Cc1ccc(Nc2cc(Cl)c([N+](=O)[O-])cc2[N+](=O)[O-])cc1`: the growth is 85.8%.
Turning to `N/C(=C\C(=O)n1nc(-c2ccccc2)cc1N)c1ccccc1`, the growth was 66.6%.
On the same count and under the same terms, as for `Nc1nc(N)c2cc(NCc3ccc(Cl)c(Cl)c3)ccc2n1`, the figure is -85.6% (active).
Same read-out and setting: as for `Cn1c(-c2ccccc2)cc(=O)n1-c1ccccc1`, the figure is 108%.
With `O=C(Nc1ccncc1)C(=O)c1cn(S(=O)(=O)c2cccc(Cl)c2F)c2ccccc12`, the growth was 82.7%.
For the compound `O=C(CSc1nnc(Cc2ccccc2Nc2c(Cl)cccc2Cl)n1-c1ccccc1)N1N=C(c2ccc3ccccc3c2)CC1c1ccc(Cl)cc1` (stereo unspecified), the growth was 95.1%.
Regarding `CSc1ccc(/C=C2\C=C(CC(=O)NCc3ccc(C(=O)c4ccccc4)cc3)c3cc(F)ccc32)cc1`, the growth is 18.2%.
The same measure, in the same setting: as for `C=C1C(=O)O[C@H]2[C@H]1CC/C(COC(=O)NCc1ccc(Cn3c(=O)sn(CCCl)c3=O)cc1)=C\CC[C@@]1(C)O[C@@H]21`, the figure is 99%; as for `O=C(O/C(=C/c1ccccc1)C(F)(F)F)c1ccccc1`, 110%; as for `COc1ccc(N=C2CSc3nnc(-c4cc(F)c(Cl)cc4Cl)n3N2)cc1`, 0.21% (active).
For the compound `CCCCCCCCN(CCCCCCCC)C(=O)CCl`, the growth is 97.5%.
As for `CC(C)(CCc1ccccn1)C(=O)CCCc1ccccn1`, the growth is 94%.
As to `Cn1cnc([N+](=O)[O-])c1S(=O)(=O)Oc1ccccc1`, the growth was 102%.
As to `CCOC(=O)C1=C(C)NC(=S)NC1c1ccccc1` (stereo unspecified), the growth was 104%.
